# Results taken from ChEMBL document CHEMBL1961873, “Compounds: GSK PKIS; Assays: Nanosyn kinase panel” (2012).
# Columns and labels:
# [1] = molecular target: Tyrosine-protein kinase SYK (Homo sapiens) (UniProt P43405); settings: at 1 µM
# [2] = molecular target: T1, Tyrosine-protein kinase Tec (Homo sapiens) (UniProt P42680); settings: at 0.1 µM
# T1 sequence (whole entry): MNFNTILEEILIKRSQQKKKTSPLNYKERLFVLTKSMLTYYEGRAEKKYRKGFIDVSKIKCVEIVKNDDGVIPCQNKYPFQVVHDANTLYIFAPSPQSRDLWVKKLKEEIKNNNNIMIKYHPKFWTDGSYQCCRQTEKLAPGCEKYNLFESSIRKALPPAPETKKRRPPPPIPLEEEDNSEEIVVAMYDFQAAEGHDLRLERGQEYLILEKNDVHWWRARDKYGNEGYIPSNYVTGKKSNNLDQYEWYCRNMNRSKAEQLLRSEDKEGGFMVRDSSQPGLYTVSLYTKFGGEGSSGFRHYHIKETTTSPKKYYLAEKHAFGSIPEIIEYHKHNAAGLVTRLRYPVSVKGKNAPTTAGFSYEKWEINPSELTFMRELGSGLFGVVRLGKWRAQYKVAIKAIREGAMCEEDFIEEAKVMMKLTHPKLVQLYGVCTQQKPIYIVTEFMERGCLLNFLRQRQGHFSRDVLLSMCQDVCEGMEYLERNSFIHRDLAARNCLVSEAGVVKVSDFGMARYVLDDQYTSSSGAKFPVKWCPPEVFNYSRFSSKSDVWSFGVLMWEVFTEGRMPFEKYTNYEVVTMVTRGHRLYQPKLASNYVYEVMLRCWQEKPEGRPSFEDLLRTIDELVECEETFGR
# [3] = molecular target: T1, Tyrosine-protein kinase Tec (Homo sapiens); settings: at 1 µM
# [4] = molecular target: Angiopoietin-1 receptor (Homo sapiens) (UniProt Q02763); settings: at 0.1 µM
# [5] = molecular target: Angiopoietin-1 receptor (Homo sapiens) (UniProt Q02763); settings: at 1 µM
# [6] = molecular target: T2, Non-receptor tyrosine-protein kinase TNK1 (Homo sapiens) (UniProt Q13470); settings: at 0.1 µM
# T2 sequence (whole entry): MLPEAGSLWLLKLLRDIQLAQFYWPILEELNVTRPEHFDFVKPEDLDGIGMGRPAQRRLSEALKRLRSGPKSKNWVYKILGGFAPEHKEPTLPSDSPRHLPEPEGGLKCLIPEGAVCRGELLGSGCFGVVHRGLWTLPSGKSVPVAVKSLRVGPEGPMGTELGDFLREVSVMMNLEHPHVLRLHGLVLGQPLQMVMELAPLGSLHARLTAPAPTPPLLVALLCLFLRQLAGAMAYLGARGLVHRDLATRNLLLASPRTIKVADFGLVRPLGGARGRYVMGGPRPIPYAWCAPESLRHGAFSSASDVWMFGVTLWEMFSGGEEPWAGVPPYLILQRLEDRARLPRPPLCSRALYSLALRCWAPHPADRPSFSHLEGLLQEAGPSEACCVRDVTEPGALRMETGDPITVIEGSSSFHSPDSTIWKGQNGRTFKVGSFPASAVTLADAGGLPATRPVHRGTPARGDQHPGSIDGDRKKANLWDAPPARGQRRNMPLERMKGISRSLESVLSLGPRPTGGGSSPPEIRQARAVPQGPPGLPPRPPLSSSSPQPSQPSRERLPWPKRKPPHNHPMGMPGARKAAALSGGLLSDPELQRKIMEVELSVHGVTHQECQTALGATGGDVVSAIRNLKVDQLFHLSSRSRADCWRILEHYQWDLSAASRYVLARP
# [7] = molecular target: T2, Non-receptor tyrosine-protein kinase TNK1 (Homo sapiens); settings: at 1 µM
# [8] = molecular target: Activated CDC42 kinase 1 (Homo sapiens) (UniProt Q07912); settings: at 0.1 µM
# [9] = molecular target: Activated CDC42 kinase 1 (Homo sapiens) (UniProt Q07912); settings: at 1 µM
# [10] = molecular target: High affinity nerve growth factor receptor (Homo sapiens) (UniProt P04629); settings: at 0.1 µM;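 note: each value is a mean of replicate percent inhibition readings against TRKA kinase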
# Chain of High affinity nerve growth factor receptor (Homo sapiens) (P04629 33-796 limits assumed): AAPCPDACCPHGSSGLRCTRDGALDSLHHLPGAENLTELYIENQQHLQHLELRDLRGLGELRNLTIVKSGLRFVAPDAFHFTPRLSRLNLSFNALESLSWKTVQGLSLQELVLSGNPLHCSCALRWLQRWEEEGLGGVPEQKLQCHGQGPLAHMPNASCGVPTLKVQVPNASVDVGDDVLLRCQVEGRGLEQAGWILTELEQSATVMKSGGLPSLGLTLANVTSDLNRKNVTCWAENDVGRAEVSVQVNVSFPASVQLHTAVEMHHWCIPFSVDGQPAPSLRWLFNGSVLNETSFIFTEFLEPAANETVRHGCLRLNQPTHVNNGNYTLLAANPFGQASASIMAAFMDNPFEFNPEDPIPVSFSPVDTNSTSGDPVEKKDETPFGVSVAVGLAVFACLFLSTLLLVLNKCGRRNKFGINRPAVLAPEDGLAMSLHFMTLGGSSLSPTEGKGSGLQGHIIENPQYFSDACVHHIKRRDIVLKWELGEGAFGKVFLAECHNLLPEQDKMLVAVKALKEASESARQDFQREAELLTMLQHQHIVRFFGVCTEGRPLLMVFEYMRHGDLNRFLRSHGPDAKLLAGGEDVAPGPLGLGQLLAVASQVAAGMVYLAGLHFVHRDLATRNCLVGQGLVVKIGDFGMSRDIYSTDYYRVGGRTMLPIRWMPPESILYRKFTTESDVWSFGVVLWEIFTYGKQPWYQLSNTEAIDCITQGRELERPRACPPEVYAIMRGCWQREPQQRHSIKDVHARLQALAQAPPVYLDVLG
# Chain of Activated CDC42 kinase 1 (Homo sapiens) (Q07912 whole entry, looked up): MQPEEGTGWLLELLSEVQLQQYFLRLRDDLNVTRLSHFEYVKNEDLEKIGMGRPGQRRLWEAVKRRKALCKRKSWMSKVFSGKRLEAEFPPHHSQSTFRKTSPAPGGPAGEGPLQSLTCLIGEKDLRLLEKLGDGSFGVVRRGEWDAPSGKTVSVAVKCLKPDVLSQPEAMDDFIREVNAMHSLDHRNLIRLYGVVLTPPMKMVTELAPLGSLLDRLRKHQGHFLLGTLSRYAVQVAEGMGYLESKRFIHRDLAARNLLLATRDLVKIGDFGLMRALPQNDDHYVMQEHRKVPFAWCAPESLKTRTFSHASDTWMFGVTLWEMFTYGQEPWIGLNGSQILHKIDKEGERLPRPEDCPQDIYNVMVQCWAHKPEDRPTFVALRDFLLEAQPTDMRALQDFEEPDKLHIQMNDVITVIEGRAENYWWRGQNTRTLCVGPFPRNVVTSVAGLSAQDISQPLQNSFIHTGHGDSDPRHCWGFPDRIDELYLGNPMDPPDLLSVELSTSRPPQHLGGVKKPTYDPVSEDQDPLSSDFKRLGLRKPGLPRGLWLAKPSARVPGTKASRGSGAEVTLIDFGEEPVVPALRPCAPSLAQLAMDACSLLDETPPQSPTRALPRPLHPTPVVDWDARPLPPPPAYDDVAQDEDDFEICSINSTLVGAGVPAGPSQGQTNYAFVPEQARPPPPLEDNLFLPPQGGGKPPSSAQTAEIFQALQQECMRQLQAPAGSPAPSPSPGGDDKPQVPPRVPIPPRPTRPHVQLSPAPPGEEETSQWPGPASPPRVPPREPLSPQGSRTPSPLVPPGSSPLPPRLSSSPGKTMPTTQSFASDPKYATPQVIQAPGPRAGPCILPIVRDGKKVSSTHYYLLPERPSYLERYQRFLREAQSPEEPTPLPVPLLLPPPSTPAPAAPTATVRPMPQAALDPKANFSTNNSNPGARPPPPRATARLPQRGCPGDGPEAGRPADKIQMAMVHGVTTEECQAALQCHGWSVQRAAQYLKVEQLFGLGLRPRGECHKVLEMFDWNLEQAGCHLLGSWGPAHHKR
# Chain of Angiopoietin-1 receptor (Homo sapiens) (Q02763 whole entry): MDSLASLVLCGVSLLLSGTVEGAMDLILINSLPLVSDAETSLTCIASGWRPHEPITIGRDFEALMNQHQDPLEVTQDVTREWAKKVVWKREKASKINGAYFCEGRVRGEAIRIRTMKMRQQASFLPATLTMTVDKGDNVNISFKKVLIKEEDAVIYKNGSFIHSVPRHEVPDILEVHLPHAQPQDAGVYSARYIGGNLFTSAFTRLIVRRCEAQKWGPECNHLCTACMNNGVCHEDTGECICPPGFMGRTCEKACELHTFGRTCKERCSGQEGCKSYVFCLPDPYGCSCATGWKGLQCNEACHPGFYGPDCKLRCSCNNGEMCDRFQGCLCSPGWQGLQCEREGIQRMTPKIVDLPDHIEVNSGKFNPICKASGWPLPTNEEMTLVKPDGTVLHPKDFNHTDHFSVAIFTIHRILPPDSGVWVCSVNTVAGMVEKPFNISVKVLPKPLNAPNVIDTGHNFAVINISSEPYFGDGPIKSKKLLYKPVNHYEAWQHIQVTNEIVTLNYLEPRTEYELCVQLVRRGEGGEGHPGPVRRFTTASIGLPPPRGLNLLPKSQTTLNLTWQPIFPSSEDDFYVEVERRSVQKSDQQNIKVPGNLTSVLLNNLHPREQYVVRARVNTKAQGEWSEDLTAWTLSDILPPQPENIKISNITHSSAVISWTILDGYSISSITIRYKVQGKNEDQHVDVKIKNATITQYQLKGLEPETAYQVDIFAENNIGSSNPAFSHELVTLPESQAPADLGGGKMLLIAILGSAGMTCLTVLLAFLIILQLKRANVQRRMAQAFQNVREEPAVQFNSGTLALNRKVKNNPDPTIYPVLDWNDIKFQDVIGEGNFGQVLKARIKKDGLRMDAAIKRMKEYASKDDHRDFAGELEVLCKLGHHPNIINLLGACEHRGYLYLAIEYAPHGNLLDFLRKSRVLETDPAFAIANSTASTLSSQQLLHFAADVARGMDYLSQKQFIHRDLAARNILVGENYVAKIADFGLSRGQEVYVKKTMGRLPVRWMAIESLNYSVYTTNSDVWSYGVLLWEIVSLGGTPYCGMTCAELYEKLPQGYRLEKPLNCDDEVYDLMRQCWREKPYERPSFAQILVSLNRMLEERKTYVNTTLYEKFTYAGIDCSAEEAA
SMILES,inhibition [1],inhibition [2],inhibition [3],inhibition [4],inhibition [5],inhibition [6],inhibition [7],inhibition [8],inhibition [9],inhibition [10]
Nc1nc(-c2ccc3c(c2)C(=Cc2cc(Br)c(O)c(Br)c2)C(=O)N3)cs1,0.99%,-1.8%,-1%,-0.24%,3.72%,0.05%,37.1%,-1.13%,-0.19%,1.01%
CCN1CCC(CC(=O)Nc2n[nH]c3nc(-c4cccs4)c(Br)cc23)CC1,0.14%,-2%,-2.77%,9.68%,11.1%,-7.55%,4.72%,-0.98%,-0.2%,-0.5%
COC(=O)Nc1nc2cc(Oc3ccc(NC(=O)Nc4cccc(C(=O)O)c4)cc3)ccc2[nH]1,-0.23%,-2.22%,0.87%,1.97%,7.16%,-0.91%,17.4%,-0.08%,0.6%,1.98%
c1cnn2ncc(-c3ccnc(Nc4ccc5c(c4)OCCO5)n3)c2c1,13.2%,6.85%,19.8%,3.72%,20.5%,18.1%,64.5%,3.29%,21.7%,5.45%
CC1=C(C(=O)Nc2ccc3[nH]ncc3c2)C(c2ccc(Cl)c(Cl)c2)CC(=O)N1 (stereo not given),1.43%,2.26%,6.35%,2.31%,4.81%,-0.39%,9.22%,0.3%,1.41%,2.44%
CCCN1CCC(Oc2cc(Nc3nc(Nc4cccc(F)c4C(N)=O)c4cc[nH]c4n3)c(OC)cc2Cl)CC1,2.76%,1%,3.16%,4.02%,10.1%,-2.66%,1.46%,-0.19%,2.16%,2.22%
Cc1ccc(C(=O)NC2CCCCC2)cc1-c1ccc(C(=O)NCC2CC2)cc1,0.52%,4.18%,5.66%,1.79%,4.17%,0.56%,-2.52%,2.3%,4.5%,2.3%
Fc1cccc(COc2ccc(Nc3ncnc4sc(-c5cccs5)cc34)cc2Cl)c1,1.01%,-0.73%,1.47%,1.07%,2.01%,3.5%,4.12%,-0.19%,1.13%,1.3%
O=C(Nc1n[nH]c2nc(-c3ccco3)c(Br)cc12)C1CC1,-0.45%,4.92%,9.1%,7.26%,13.7%,2.22%,-0.4%,0.93%,0.24%,3.1%
COc1ccc(COc2ccc(Cc3cnc(N)nc3N)cc2OC)cc1,0.65%,1.62%,2.91%,2.2%,8.78%,0.7%,-8.3%,2.24%,3.64%,32.4%
[O-][S+]1CCN(Cc2ccc(-c3ccc4ncnc(Nc5ccc(OCc6ccccc6)c(F)c5)c4c3)o2)CC1,-0.11%,3.42%,4.7%,2.18%,2.24%,0.61%,7.01%,0.67%,0.38%,1.24%
Nc1nc(-c2ccccn2)c(-c2ccc3ncccc3n2)s1,-0.74%,3.91%,7.33%,2.07%,1.68%,3.7%,5.67%,2.33%,2.94%,3.9%
Fc1cccc(COc2ccc(Nc3ncnc4cc(-c5ccc[nH]5)sc34)cc2Cl)c1,2.33%,-0.22%,3.69%,2.27%,8.54%,1.22%,1.7%,0.28%,0.88%,2.39%
CC1=C(C(=O)Nc2ccc3[nH]ncc3c2)C(c2ccc3ccccc3c2)CC(=O)N1 (stereo not given),2.59%,2.81%,9.73%,3.02%,8.68%,3.25%,22.4%,2.91%,20.3%,3.43%
CNC(=O)c1cncc(/C=C/c2c(Cl)cccc2Cl)c1,1%,5.68%,23.4%,5.91%,3.57%,8.81%,38.8%,0.26%,11%,2.22%
CCn1c(-c2nonc2N)nc2cnc(Oc3cccc(NC(=O)c4ccc(OCCN5CCOCC5)cc4)c3)cc21,1.88%,3.35%,5.81%,3.75%,6.59%,0.95%,5.9%,-0.31%,-0.19%,4.32%
Cc1nn(C)c2cc(N(C)c3ccnc(Nc4cccc(S(N)(=O)=O)c4)n3)ccc12,-0.53%,25.8%,67.9%,10.6%,52.5%,30%,80.7%,0.86%,10.2%,2.81%

SMILES,inhibition [1],inhibition [2],inhibition [3],inhibition [4],inhibition [5],inhibition [6],inhibition [7],inhibition [8],inhibition [9],inhibition [10]
COc1cc2ncn(-c3cc(OCc4ccccc4Cl)c(C(N)=O)s3)c2cc1OC,1.86%,1.67%,7.65%,3.11%,26.9%,16.9%,63.2%,0.35%,7.05%,0.53%
COc1ccc2cc(-c3c(-c4ccncc4)nc(-c4ccc([S+](C)[O-])cc4)n3C)ccc2c1 (stereo not given),-1.16%,4.18%,5.59%,53.3%,83.2%,4.52%,8.26%,0.59%,0.47%,2.78%
COc1cc2ncn(-c3cc(O[C@@H](C)c4ccccc4Cl)c(C(N)=O)s3)c2cc1OC,-4.6%,1.7%,7.65%,4.95%,24.2%,33.8%,79.5%,3.06%,6.07%,1.91%
COc1cc(C=NNc2ncnc3c2cnn3-c2ccccc2)ccc1O,43.1%,4.48%,12.9%,13%,52.4%,10.8%,51.1%,1.06%,5.3%,3.95%
NS(=O)(=O)c1cccc(-c2ccc3c(NC(=O)C4CC4)n[nH]c3c2)c1,0.39%,-1.67%,-2.6%,1.65%,3.55%,-2.18%,2.91%,-0.31%,0.27%,0.7%
COc1ccc(-c2ccncc2)cc1C(N)=O,0.26%,6.14%,5.31%,5.23%,6.4%,3.12%,5.16%,1.17%,2.39%,1.19%
COc1cc(C)c(NC(=O)CN(C)C)cc1Nc1nc(Nc2cccc(F)c2C(N)=O)c2cc[nH]c2n1,0.44%,1.93%,3.64%,0.55%,0.17%,30.8%,73.4%,1.18%,14%,2.31%
CS(=O)(=O)CCNCc1ccc(-c2ccc3ncnc(Nc4ccc(OCc5cccc(F)c5)c(C(F)(F)F)c4)c3c2)o1,1.13%,3.58%,4.26%,4.55%,5.67%,4.87%,10.5%,0.57%,1.13%,1.7%
NC(=O)c1cccc(Nc2nccc(Nc3cccc4[nH]ncc34)n2)c1,25.4%,17.4%,62.5%,9.12%,47.5%,6.88%,58.3%,5.44%,47.8%,0.29%
COc1cc2ncn(-c3cc(O[C@H](C)c4ccccc4Cl)c(C(N)=O)s3)c2cc1OC,-0.3%,5.59%,19.3%,12.7%,41.7%,17.7%,70.8%,6.31%,28.2%,1.31%
CS(=O)(=O)CCN(CC#N)Cc1ccc(-c2ccc3ncnc(Nc4ccc(OCc5cccc(F)c5)c(Cl)c4)c3c2)o1,1.94%,-2.12%,-1.96%,2.27%,1.84%,2.76%,23.2%,-0.59%,0.01%,2.64%
CC1=C(C(=O)Nc2ccc3[nH]ncc3c2)C(c2ccc(F)cc2)NC(=O)N1 (stereo not given),1.72%,2.11%,2.37%,0.66%,3.1%,4.95%,31.2%,0.84%,3.68%,0.85%
NS(=O)(=O)c1ccc(N/N=C2\C(=O)Nc3ccc(C(=O)NCCc4c[nH]cn4)cc32)cc1,-0.45%,5.46%,12.1%,1.64%,3.16%,1.59%,10.1%,1.35%,2.72%,5.55%
CN1CCC(C(=O)Nc2n[nH]c3nnc(-c4ccccc4)cc23)CC1,-1.15%,3.47%,4.52%,2.55%,7%,2.98%,7.95%,1.4%,1.85%,0.43%
CS(=O)(=O)Nc1ccc(N/C=C2\C(=O)Nc3ccccc32)cc1,-3.83%,-2.97%,0.17%,0.36%,2.36%,-2.85%,6.96%,-0.49%,1.32%,5.97%
COc1cc2ncn(-c3cc(OCc4ccccc4C(F)(F)F)c(C(N)=O)s3)c2cc1OC,-7.75%,-1.86%,7.03%,6.11%,20.9%,12.5%,59.1%,0.63%,6.53%,2.57%
